According to PubChem BioAssay (Tox21):
Inconclusive results are not listed. Activity calls are given as the source filed them. Unless noted, calls follow the shape of the dose curve; as a rule, active = well fitted curve in the direction sought with a large enough effect in the repeat runs; inconclusive = weak or mixed curves; inactive = no such curve, though single readings can be large; an effect the other way counts as inactive or inconclusive.

Tests used:
[1] = qHTS assay to identify small molecule antagonists of the retinoid acid receptor (RAR) signaling pathway - cell viability counter screen (AID 1159551); also: nearly all actives have a fitted effect of over 35% in size
How it was run: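 Viability of C3RL4 cells is quantified from ATP by luminescence after 6 h treatment at 37 C with compounds and 1 uM retinol.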

[2] = qHTS assay to identify small molecule antagonists of the estrogen related receptor (ERR) signaling pathway from Tox21 library - cell viability counter screen (AID 1224834); also: nearly all actives have a fitted effect of over 30% in size
How it was run: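 In this quantitative HTS format, ERR cells receive compounds in DMSO and are incubated for 17.5 h at 37 C. Live-cell protease activity is then detected with CellTiter-Fluor.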

[3] = target: Luciferin 4-monooxygenase (Photinus pyralis) (UniProt P08659); assay: qHTS assay to identify small molecule inhibitors of firefly luciferase (AID 1224835); also: series mostly up to about 120 µM; nearly all actives have a fitted effect of over 25% in size
Sequence of Luciferin 4-monooxygenase (Photinus pyralis) (P08659 whole entry, looked up): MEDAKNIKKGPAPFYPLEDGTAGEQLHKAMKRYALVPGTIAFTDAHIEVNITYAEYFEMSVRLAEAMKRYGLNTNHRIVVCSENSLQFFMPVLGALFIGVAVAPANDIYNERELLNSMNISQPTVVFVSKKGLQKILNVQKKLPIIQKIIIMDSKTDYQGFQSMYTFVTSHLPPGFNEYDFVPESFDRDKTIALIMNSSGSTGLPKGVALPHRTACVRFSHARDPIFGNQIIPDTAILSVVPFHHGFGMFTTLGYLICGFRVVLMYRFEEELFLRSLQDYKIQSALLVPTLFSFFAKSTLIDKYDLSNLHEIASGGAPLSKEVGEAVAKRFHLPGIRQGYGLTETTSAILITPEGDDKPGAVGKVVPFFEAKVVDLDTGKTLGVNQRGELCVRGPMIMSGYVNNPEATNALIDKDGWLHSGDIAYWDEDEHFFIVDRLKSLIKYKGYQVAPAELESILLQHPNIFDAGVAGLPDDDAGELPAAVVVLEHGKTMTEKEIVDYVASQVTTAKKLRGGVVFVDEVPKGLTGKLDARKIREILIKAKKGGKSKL
How it was run: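 Biochemical qHTS: compounds run as interplate titrations against purified firefly enzyme, with D-luciferin and ATP each at its KM concentration. Light output recorded by CCD imaging.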

[4] = qHTS assay to identify small molecule agonists of the constitutive androstane receptor (CAR) signaling pathway - cell viability counter screen (AID 1224836); also: series mostly up to about 92 µM; nearly all actives have a fitted effect of over 45% in size
How it was run: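 HepG2 cells stably carrying hCAR and a CYP2B6-2.2kb reporter were plated 4 h, then given compounds at 15 concentrations plus PK11195 (final 0.75 uM). After 23 h at 37 C, viability was read by CellTiter-Fluor fluorescence.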

[5] = qHTS assay to identify small molecule antagonists of the constitutive androstane receptor (CAR) signaling pathway - cell viability counter screen (AID 1224837); also: series mostly up to about 92 µM; nearly all actives have a fitted effect of over 45% in size
How it was run: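 In quantitative HTS format, compounds at 15 concentrations were applied to HepG2 cells double-transfected with hCAR and CYP2B6-2.2kb under 50 nM CITCO stimulation; live-cell protease activity was read after 23 hr via CellTiter-Fluor.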

[6] = target: Nuclear receptor subfamily 1 group I member 3 (Homo sapiens) (UniProt Q14994); assay: qHTS assay to identify small molecule antagonists of the constitutive androstane receptor (CAR) signaling pathway (AID 1224838); also: nearly all actives have a fitted effect of over 40% in size
Sequence of Nuclear receptor subfamily 1 group I member 3 (Homo sapiens) (Q14994 whole entry, looked up): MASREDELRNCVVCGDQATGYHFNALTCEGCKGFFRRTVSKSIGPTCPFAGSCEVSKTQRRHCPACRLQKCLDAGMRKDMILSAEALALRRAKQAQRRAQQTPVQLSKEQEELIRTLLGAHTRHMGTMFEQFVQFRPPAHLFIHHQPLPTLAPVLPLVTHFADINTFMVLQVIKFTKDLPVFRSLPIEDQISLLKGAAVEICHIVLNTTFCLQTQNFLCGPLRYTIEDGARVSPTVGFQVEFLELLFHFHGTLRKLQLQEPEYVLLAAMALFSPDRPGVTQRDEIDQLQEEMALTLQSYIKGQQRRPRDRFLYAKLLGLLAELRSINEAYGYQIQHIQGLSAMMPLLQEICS
How it was run: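 CITCO-stimulated (50 nM final) HepG2 cells stably transfected with hCAR and CYP2B6-2.2kb luciferase were exposed to compounds at 15 concentrations for 24 h at 37 C/5% CO2. A luciferase reagent was added and luminescence recorded after 30 min.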

[7] = target: Nuclear receptor subfamily 1 group I member 3 (Homo sapiens) (UniProt Q14994); assay: qHTS assay to identify small molecule agonists of the constitutive androstane receptor (CAR) signaling pathway (AID 1224839); also: nearly all actives have a fitted effect of over 15% in size; also: potency is read from the fitted curve at half-maximal effect;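 as to activation: HepG2 cells stably carrying human CAR and a CYP2B6 luciferase reporter; series mostly up to about 92 µM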
How it was run: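 HepG2 cells stably expressing hCAR and a CYP2B6-2.2kb luciferase reporter were treated with compounds at 15 concentrations plus 0.75 uM PK11195 (final) for 24 h at 37 C; luminescence was read after ONE-Glo addition.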

[8] = qHTS assay to identify small molecule antagonists of the estrogen related receptor signaling pathway with the pleiotropic PPARgamma coactivator (PGC) from Tox21 10K library - cell viability counter screen (AID 1224840; active = well fitted cell-killing curve with a large enough effect in the repeat runs, not every such curve was filed as active; also: nearly all actives have a fitted effect of over 40% in size)
How it was run: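 Viability counter screen, PGC/ERR cells: 17.5 h compound exposure at 37 C, CellTiter-Fluor fluorescence endpoint.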

[9] = target: Thyrotropin receptor (Homo sapiens) (UniProt P16473); assay: qHTS assay to identify small molecule agonists of the thyroid stimulating hormone receptor (TSHR) signaling pathway (AID 1224843; calls by dose curve; also: nearly all actives have a fitted effect of over 45% in size)
Sequence of Thyrotropin receptor (Homo sapiens) (P16473 whole entry, looked up): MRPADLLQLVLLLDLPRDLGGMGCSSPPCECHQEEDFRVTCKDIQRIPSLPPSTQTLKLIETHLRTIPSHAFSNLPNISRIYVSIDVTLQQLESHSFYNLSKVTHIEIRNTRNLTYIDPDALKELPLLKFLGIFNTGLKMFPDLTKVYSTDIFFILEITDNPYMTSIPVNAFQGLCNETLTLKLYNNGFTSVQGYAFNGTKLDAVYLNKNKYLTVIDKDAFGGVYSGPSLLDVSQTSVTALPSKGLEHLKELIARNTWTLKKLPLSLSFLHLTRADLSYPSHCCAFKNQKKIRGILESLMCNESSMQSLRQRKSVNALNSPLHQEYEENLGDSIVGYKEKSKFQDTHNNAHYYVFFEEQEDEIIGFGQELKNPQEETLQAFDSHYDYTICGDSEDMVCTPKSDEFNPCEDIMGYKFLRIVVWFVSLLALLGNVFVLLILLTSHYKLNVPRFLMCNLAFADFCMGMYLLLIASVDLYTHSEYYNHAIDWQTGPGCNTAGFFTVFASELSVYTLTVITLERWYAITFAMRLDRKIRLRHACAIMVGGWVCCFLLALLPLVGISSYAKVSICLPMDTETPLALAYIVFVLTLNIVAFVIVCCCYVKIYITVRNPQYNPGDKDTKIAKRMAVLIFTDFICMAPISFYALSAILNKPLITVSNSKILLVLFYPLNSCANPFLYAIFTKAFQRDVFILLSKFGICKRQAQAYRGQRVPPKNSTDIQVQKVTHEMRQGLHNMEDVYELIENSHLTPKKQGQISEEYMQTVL
How it was run: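 Agonist-mode screen: TSHR HEK293 cells received test chemicals for half an hour at room temperature, then HTRF cAMP detection reagents for one hour prior to fluorescence measurement. Each chemical ran as a 15-concentration series, triplicated.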

[10] = qHTS assay to identify small molecule agonists of the hypoxia (HIF-1) signaling pathway - cell viability counter screen (AID 1224844; calls by dose curve; also: nearly all actives have a fitted effect of over 50% in size)
How it was run: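 Same wells as the HIF-1 reporter screen; ME-180 cells carrying HRE-bla, 17 hr treatment at 37C; CellTiter-Glo luminescence read after 30 min at room temperature.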

[11] = qHTS assay to identify small molecule agonists of H2AX (AID 1224845; active = well fitted activation curve with a large enough effect in the signal ratio in the repeat runs, not every such curve was filed as active; the % refers to the signal ratio)
How it was run: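 Wild-type CHO-K1 cells, plated overnight, exposed 3hr at 37C to 15 concentrations (0.76% DMSO final). Lysed, then HTRF anti-pH2AX (S139) cryptate and anti-H2AX-d2 antibodies, 24 hr room temperature; 665/620 nm emission read.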

[12] = qHTS assay to identify small molecule antagonists of the estrogen related receptor signaling pathway with the pleiotropic PPARgamma coactivator (PGC) from Tox21 10K library (AID 1224841; call rule not given here; also: series mostly up to about 92 µM; actives are mostly falling curves and most rising ones were filed inactive; nearly all actives have a fitted effect of over 50% in size)
How it was run: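 In the PGC/ERR line, DMSO solutions of test chemicals are pin-delivered to 2,000 cells/well six hours after dispensing. Following eighteen hours' incubation, One-Glo reagent is added and luminescence recorded.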

[13] = qHTS assay to identify small molecule agonists of the estrogen related receptor signaling pathway with the pleiotropic PPARgamma coactivator (PGC) from Tox21 10K library (AID 1224842); also: nearly all actives have a fitted effect of over 15% in size
How it was run: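 PGC/ERR reporter cell line, 2,000 cells per well, incubated 6 h at 37 C before 23 nL compound in DMSO was added. After 18 h at 37 C, One-Glo luminescence read following 30 min at room temperature.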

[14] = qHTS assay to identify small molecule agonists of the retinoic acid receptor (RAR) signaling pathway (AID 1159553)
How it was run: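 Compounds dissolved in DMSO were pinned onto C3RL4 cells seeded the previous day, and plates were held 6 hr at 37 C. RARE-driven luciferase output was then read by luminescence.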

[15] = qHTS assay to identify small molecule antagonists of the estrogen related receptor (ERR) signaling pathway - cell viability counter screen (AID 1224818); also: series mostly up to about 46 µM
How it was run: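 Cytotoxicity check run alongside the ERR antagonist screen: cells exposed to test compounds 17.5 h at 37 C, viability taken as CellTiter-Fluor fluorescence intensity.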

[16] = qHTS assay to identify small molecule antagonists of the estrogen related receptor (ERR) signaling pathway (AID 1224819; also: series mostly up to about 46 µM; nearly all actives have a fitted effect of over 50% in size)
How it was run: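 ERR reporter cells were plated at 2,000 cells/well and left 6 h at 37 C/5% CO2 before pin-tool transfer of compounds in DMSO. After 18 h at 37 C, One-Glo was added and luminescence was read 30 min later at room temperature.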

[17] = qHTS assay to identify small molecule agonists of the estrogen related receptor (ERR) signaling pathway (AID 1224820)
How it was run: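 After 6 h plating (2,000 cells/well) and 18 h compound treatment at 37 C, ERR cells were lysed with One-Glo and luminescence read after 30 min at room temperature.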

[18] = tested on: estrogen-related receptor alpha (ERRalpha) with PGC-1alpha coactivator, human; assay: qHTS assay to identify small molecule antagonists of the estrogen related receptor signaling pathway with the pleiotropic PPARgamma coactivator (PGC) (AID 1224821; calls by dose curve;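 also: series mostly up to about 46 µM; lower luminescence signal means antagonism of PGC/ERR signalling; nearly all actives have a fitted effect of over 50% in size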)
How it was run: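 Luminescence from One-Glo luciferase reagent (30 min, room temperature) measured after 18 h compound treatment at 37 °C. Cells carry the PGC/ERR reporter and were seeded 6 h prior to dosing.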

[19] = qHTS assay to identify small molecule agonists of the estrogen related receptor signaling pathway with the pleiotropic PPARgamma coactivator (PGC) (AID 1224823)
How it was run: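 Luminescence from One-Glo reagent (30 min, room temperature) was read after 18 h compound treatment at 37 C of PGC/ERR cells plated 6 h beforehand; compounds delivered in DMSO by pin tool.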
% is scaled to controls: 0 for no effect and ±100 for the full control effect.

NC(=O)N[C@@H](CCC(=O)O)C(=O)O
inactive: outcome [1] | Potency [2] | Potency [3] | outcome [4] | outcome [5] | Potency [6] | Potency [7] | outcome [8] | Potency [9] | Potency [10] | Potency [11]

CCC(C(=O)NC(=O)NC(C)=O)c1ccccc1 (stereo unspecified)
inactive: outcome [1] | Potency [2] | Potency [3] | outcome [4] | outcome [5] | Potency [6] | Potency [7] | outcome [8] | Potency [12] | Potency [13] | Potency [9] | Potency [10] | Potency [11]

NC(CCC(=O)O)C(=O)O (stereo unspecified)
inactive: outcome [1] | Potency [2] | Potency [3] | outcome [4] | outcome [5] | Potency [6] | Potency [7] | outcome [8] | Potency [9] | Potency [10] | Potency [11]

NC(=O)N1c2ccccc2CC(=O)c2ccccc21
inactive: outcome [1] | Potency [2] | Potency [3] | outcome [4] | outcome [5] | Potency [6] | Potency [7] | outcome [8] | Potency [9] | Potency [10] | Potency [11]

C[N+]1(C)[C@@H]2CC(OC(=O)[C@H](CO)c3ccccc3)C[C@H]1[C@@H]1O[C@@H]12 (stereo partly specified)
inactive: outcome [1] | Potency [14] | Potency [3] | outcome [4] | outcome [5] | Potency [9] | Potency [10] | Potency [11]

N[C@@H](CCC(=O)O)C(=O)O
inactive: outcome [1] | outcome [15] | Potency [2] | Potency [3] | outcome [4] | outcome [5] | Potency [6] | Potency [7] | outcome [8] | Potency [9] | Potency [10] | Potency [11]

OCCCCCO
inactive: outcome [1] | Potency [2] | Potency [3] | outcome [4] | outcome [5] | Potency [6] | Potency [7] | outcome [8] | Potency [12] | Potency [13] | Potency [9] | Potency [10] | Potency [11]

CC[N+](CC)(CC)CCOc1cccc(OCC[N+](CC)(CC)CC)c1OCC[N+](CC)(CC)CC
inactive: outcome [1] | outcome [15] | Potency [2] | Potency [3] | outcome [4] | outcome [5] | Potency [6] | Potency [7] | outcome [8] | Potency [9] | Potency [10] | Potency [11]

CCCO[Si](OCCC)(OCCC)OCCC
inactive: outcome [1] | Potency [2] | Potency [3] | outcome [4] | outcome [5] | Potency [6] | Potency [7] | outcome [8] | Potency [12] | Potency [13] | Potency [9] | Potency [10] | Potency [11]

CN1CC(=O)N/C1=N/C(=O)Nc1cccc(Cl)c1
active: Potency [7] 33.5 µM
inactive: outcome [1] | outcome [15] | Potency [2] | outcome [4] | outcome [5] | Potency [6] | outcome [8] | Potency [9] | Potency [10] | Potency [11]

Cc1ccc(C(=O)Nc2ccc(S(=O)(=O)O)c3cc(S(=O)(=O)O)cc(S(=O)(=O)O)c23)cc1NC(=O)c1cccc(NC(=O)Nc2cccc(C(=O)Nc3cc(C(=O)Nc4ccc(S(=O)(=O)O)c5cc(S(=O)(=O)O)cc(S(=O)(=O)O)c45)ccc3C)c2)c1
inactive: outcome [1] | outcome [15] | outcome [16] | outcome [17] | outcome [18] | outcome [19] | Potency [2] | outcome [4] | outcome [5] | outcome [8] | Potency [12] | Potency [13] | Potency [9] | Potency [10] | Potency [11]

CC[C@H]1OC(=O)[C@H](C)[C@@H](O[C@H]2C[C@@](C)(OC)[C@@H](O)[C@H](C)O2)[C@H](C)[C@@H](O[C@@H]2O[C@H](C)C[C@H](N(C)C)[C@H]2O)[C@](C)(OC)C[C@@H](C)C(=O)[C@H](C)[C@@H](O)[C@]1(C)O
inactive: outcome [1] | Potency [2] | Potency [3] | outcome [4] | outcome [5] | Potency [6] | Potency [7] | outcome [8] | Potency [13] | Potency [10] | Potency [11]

C=CCOCC(O)CO (stereo unspecified)
inactive: outcome [1] | Potency [2] | Potency [3] | outcome [4] | outcome [5] | Potency [6] | Potency [7] | outcome [8] | Potency [9] | Potency [10] | Potency [11]

CCCCCCCCCCOc1cc2c(=O)c(C(=O)OCC)c[nH]c2cc1OCC
inactive: activity change, negative = cytotoxicity [1] 1.07% [at 8.39 µM] | viability change, negative = cytotoxic [2] 3.47% [at 8.39 µM] | activity change, negative = inhibition [3] -1.76% [at 10.5 µM] | viability change, negative = cytotoxic [4] 4.44% [at 8.39 µM] | activity change, negative = cytotoxicity [5] 5.07% [at 8.39 µM] | activity, negative = inhibition [6] 5.74% [at 8.39 µM] | activation [7] -0.235% [at 8.39 µM] | viability change, negative = cytotoxic [8] 9.28% [at 8.39 µM] | activation [9] -0.126% [at 8.39 µM] | activity change, negative = cytotoxicity [10] 1.84% [at 6.97 µM] | activation (H2AX phosphorylation) [11] 0.376% [at 14 µM]

Cc1cccc(C)c1NC(=O)CC12CCCN1CCC2
inactive: outcome [1] | Potency [2] | Potency [3] | outcome [4] | outcome [5] | Potency [6] | Potency [7] | outcome [8] | Potency [12] | Potency [13] | Potency [9] | Potency [10] | Potency [11]

C1CCC2(CCCCO2)OC1
inactive: outcome [1] | Potency [2] | Potency [3] | outcome [4] | outcome [5] | Potency [6] | Potency [7] | outcome [8] | Potency [9] | Potency [10] | Potency [11]

CC(COc1ccccc1)NN (stereo unspecified)
inactive: outcome [1] | Potency [2] | Potency [3] | outcome [4] | outcome [5] | Potency [6] | Potency [7] | outcome [8] | Potency [12] | Potency [13] | Potency [9] | Potency [10] | Potency [11]

CCOC(=O)c1cnc2c(cnn2CC)c1NN=C(C)C
inactive: outcome [1] | outcome [15] | Potency [2] | Potency [3] | outcome [4] | outcome [5] | Potency [6] | Potency [7] | outcome [8] | Potency [10] | Potency [11]
